# Counter-ions that a name gives are not always drawn.
# Key:
# Test in all cases: normalised indicator fluorescence (fraction of RNA + indicator signal without compound); higher = less displacement of indicator (weaker competition)
# Conditions in all cases: compound concentration: 5 uM, 30 min
# hsa-mir-191 loop = system: hsa-mir-191 loop
# How it was run: (§1)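 Compounds, each at about 5 uM final from 0.25 μL of 1 mM DMSO stock, were tested in 96-well plates for displacement of TO-PRO-1 or TO-PRO-3 from RNA in 20 mM phosphate pH 7.0, 20 mM NaCl, 80 mM KCl. Fluorescence was recorded after 30 min on an Infinite 200 PRO (excitation 485 or 620 nm). Reported values are averages of two independent experiments, calculated as indicator fluorescence minus the buffer-plus-indicator blank, divided by the RNA-plus-indicator signal without compound.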
# hsa-mir-21 loop = system: hsa-mir-21 loop
# How it was run: as §1
# hsa-mir-221 loop = system: hsa-mir-221 loop
# How it was run: as §1
# hsa-mir-374a loop = system: hsa-mir-374a loop
# How it was run: as §1
# hsa-mir-6850 loop = system: hsa-mir-6850 loop
# How it was run: as §1
# [1] = indicator: TO-PRO-1 0.1 uM, RNA concentration: 0.1 uM
# [2] = indicator: TO-PRO-3 0.5 uM, RNA concentration: 0.5 uM
SMILES,normalised indicator fluorescence (hsa-mir-191 loop; [1]),normalised indicator fluorescence (hsa-mir-191 loop; [2]),normalised indicator fluorescence (hsa-mir-21 loop; [1]),normalised indicator fluorescence (hsa-mir-21 loop; [2]),normalised indicator fluorescence (hsa-mir-221 loop; [1]),normalised indicator fluorescence (hsa-mir-221 loop; [2]),normalised indicator fluorescence (hsa-mir-374a loop; [1]),normalised indicator fluorescence (hsa-mir-374a loop; [2]),normalised indicator fluorescence (hsa-mir-6850 loop; [1]),normalised indicator fluorescence (hsa-mir-6850 loop; [2])
O=C(O)CCc1ccc(O)cc1O [Hydroumbellic acid],1.11,1.05,0.973,1.06,0.989,1.16,1.1,1.13,1.1,1.04
O=C(O)/C=C/c1ccc(Cn2ccnc2)cc1 [Ozagrel hydrochloride],0.95,0.992,1.01,1.02,1,0.921,1.07,1.12,1.02,1.03
Oc1ccc(OCc2ccccc2)cc1 [Monobenzone],0.997,1.15,0.955,1.11,1.03,1.17,1.27,1.27,0.909,1.06
CC1=C[C@]2(O)O[C@@]3(CC2=C(C)C)[C@@H](C)CC[C@@H]13 [Curcumenol],1,1.02,1.06,1.04,1.01,1.31,1.08,1.33,1.02,0.985
CC(C)c1cc(-c2n[nH]c(=O)n2-c2ccc3c(ccn3C)c2)c(O)cc1O [Ganetespib],1.04,1.03,1,1.04,1.03,1.08,1.07,1.14,0.915,1
NC(=O)c1ccccc1Nc1ccnc(Nc2cccc(O)c2)n1,0.949,1.02,0.974,1.02,0.967,0.979,1.12,1.2,0.993,1.04
CC(C)(O)[C@@H]1CC[C@](C)([C@H]2[C@@H](O)C[C@@]3(C)[C@@H]4C[C@H](O)[C@H]5C(C)(C)[C@@H](O[C@@H]6OC[C@@H](O)[C@H](O)[C@H]6O[C@@H]6O[C@H](CO)[C@@H](O)[C@H](O)[C@H]6O)CC[C@@]56C[C@@]46CC[C@]23C)O1 [Astragaloside III],1.09,1.07,1.01,1.02,1.06,1.07,1.04,1.19,0.952,1.11
CN(C)C[C@@H]1CCn2cc(c3ccccc32)C2=C(C(=O)NC2=O)c2cn(c3ccccc23)CCO1 [Ruboxistaurin hydrochloride],1.1,1.04,0.991,1.01,1,1.12,1.03,1.24,0.894,0.897
CCNC(=O)c1[nH]nc(-c2cc(Cl)c(O)cc2O)c1-c1ccc(OC)cc1,1.01,1.05,1.05,1.06,1.02,0.975,1.11,1.11,0.952,1.05
CCc1cc(C(N)=S)ccn1 [Ethinamide],1.07,1.01,1.1,1.04,1.04,1.07,1.18,1.2,1.04,1.05
O=c1cc(-c2ccccc2)oc2cc(O)c(O)c(O)c12 [Baicalein],0.599,0.956,0.653,0.944,0.767,0.926,0.88,0.91,0.918,1.05
O=C1O[C@H]([C@@H](O)CO)C(O)=C1O [L(+)-Ascorbic acid],1.01,1,0.953,1,1.05,1.11,1.05,1.12,1.09,1.06
O=C(Nc1nc2ccc(NC(=O)C34CC5CC(CC(C5)C3)C4)cc2s1)c1ccccc1,1,1.02,0.991,1.02,1.14,1.05,1.1,1.06,0.997,0.982
Oc1ccc(-c2nc(-c3ccc(F)cc3)c(-c3ccncc3)[nH]2)cc1,1.1,1.04,0.993,1.03,1.08,1.13,1.09,1.2,0.999,1.04
OC[C@H]1O[C@@H](Oc2ccc(O)cc2)[C@H](O)[C@@H](O)[C@@H]1O [Arbutin],0.981,1.07,1.01,1.03,1.08,1.04,1.13,1.04,0.964,1.07
O=C(O)/C=C/c1ccc(Cn2ccnc2)cc1 [Ozagrel],0.962,1.05,0.996,1.03,1.07,1.05,1.12,1.19,0.929,1.03
COC1=CC(=O)c2ccccc2C1=O [2-Methoxynaphthoquinone],1.01,1.03,0.993,1.05,1.06,1.06,1.14,1.19,0.946,1.07
COc1ccc(-c2coc3cc(O)ccc3c2=O)cc1O [Calycosin],1.08,1.02,1,1.06,1.03,1.08,1.01,1.25,1.01,1.07
Cc1cccc(CC(=O)N2CCc3c2ccc(-c2cn(C)c4ncnc(N)c24)c3F)n1,1.03,1.06,1,1.04,1.08,1.01,1.14,1.06,0.973,0.993

SMILES,normalised indicator fluorescence (hsa-mir-191 loop; [1]),normalised indicator fluorescence (hsa-mir-191 loop; [2]),normalised indicator fluorescence (hsa-mir-21 loop; [1]),normalised indicator fluorescence (hsa-mir-21 loop; [2]),normalised indicator fluorescence (hsa-mir-221 loop; [1]),normalised indicator fluorescence (hsa-mir-221 loop; [2]),normalised indicator fluorescence (hsa-mir-374a loop; [1]),normalised indicator fluorescence (hsa-mir-374a loop; [2]),normalised indicator fluorescence (hsa-mir-6850 loop; [1]),normalised indicator fluorescence (hsa-mir-6850 loop; [2])
NC(=O)c1ccc(N(C(N)=O)c2c(F)cccc2F)nc1-c1ccc(F)cc1F,0.984,1.01,0.905,1.02,1.06,0.999,1.15,1.19,0.94,1.03
CCc1oc2ccccc2c1C(=O)c1cc(Br)c(O)c(Br)c1 [Benzbromarone],0.976,1.01,0.927,1.05,1,1.09,1.16,1.34,0.95,1.04
CCOc1cc(C(=O)N2CCC(N3CCN(C)CC3)CC2)ccc1Nc1ncc2c(n1)N(C1CCCC1)c1ccccc1C(=O)N2C,1.09,1.04,0.946,1.01,1.03,1.01,1.07,1.1,0.938,1
CO[C@H]1/C=C/O[C@@]2(C)Oc3c(C)c(O)c4c(c3C2=O)C2=NC3(CCN(CC(C)C)CC3)NC2=C(NC(=O)/C(C)=C\C=C\[C@H](C)[C@H](O)[C@@H](C)[C@@H](O)[C@@H](C)[C@H](OC(C)=O)[C@@H]1C)C4=O [Rifabutin],1.04,1.01,1.03,0.969,0.997,1.01,1.34,1.04,0.991,1.07
CC(=O)CCCCn1c(=O)c2c(ncn2C)n(C)c1=O [Pentoxifylline],1.05,1.01,1.02,1.04,1.01,1.02,1.04,0.959,0.943,0.997
Nc1ncnc2c1ncn2[C@@H]1O[C@H](CO)[C@@H](O)[C@@H]1O [Vidarabine],1.03,1.07,1.03,1.04,1.03,1.04,1.16,1.15,1,1.06
CC1(C)C=Cc2c(ccc3c2OC[C@@H](c2ccc(O)cc2O)C3)O1 [Glabridin],1.07,1.05,1.05,1.03,1.04,1,1.13,1.2,0.981,1.01
N#CC(c1ccnc(OCc2ccc(CN3CCOCC3)cc2)n1)c1nc2ccccc2s1 (stereo not given),1.03,0.659,1.14,0.839,1.37,0.837,1.26,0.694,0.827,0.505
Oc1cc(O)c2c(c1)O[C@H](c1ccc(O)c(O)c1)[C@@H](O)C2 [Cianidanol],1.01,1.07,0.93,1.06,1.16,1.07,1.26,1.17,1,1.07
C/C1=C/CC[C@H](C)C(=O)C[C@@H](C(C)C)C(=O)C1 [Curdione],1.05,1.02,1.04,1.09,1.05,1.16,1.07,1.26,1.14,1.06
CCNC(=O)c1noc(-c2cc(Cl)c(O)cc2O)c1-c1ccc(OC)cc1,1.05,1.04,1.06,1.06,1.06,0.964,1.1,1.17,1.03,1.05
Cc1c(C)c2c(c(C)c1O)CCC(C)(C(=O)O)O2 (stereo not given) [Trolox],1.03,1.05,1.02,0.957,1.05,1.12,1.11,1.22,1.02,1.07
CC(C)N(CCCCOCC(=O)NS(C)(=O)=O)c1cnc(-c2ccccc2)c(-c2ccccc2)n1 [Selexipag],1.04,1.01,1.07,1.07,1.05,1.12,1.14,1.11,1.1,1.09
CNC(=O)c1ccc(C)c(-n2c(C)cc(OCc3ccc(F)cc3F)c(Br)c2=O)c1,1.02,1.03,1.03,1.02,1.19,1.05,1,1.08,0.914,1.04
COC(=O)C1=CC[C@@]23CC[C@@H]([C@@](C)(/C=C/C=C(\C)C(=O)O)OC2=O)[C@@]3(OC(C)=O)CC1 [Pseudolaric Acid B],1.02,0.949,1.02,0.979,0.969,0.93,0.998,1.19,1.03,1.03
O=C(Nc1ccc2[nH]nc(-c3ccncc3)c2c1)[C@@H]1CCN(CC(=O)N2CCN(c3ccc(-c4ncccn4)cc3)CC2)C1,1.05,1.02,1.02,1,1.04,1,1.09,1.16,0.931,0.89
Cc1c(F)cc(C(=O)NC2CC2)cc1-c1ccc(C(=O)NCC(C)(C)C)cn1 [Losmapimod],0.997,1.02,0.887,1.04,1.07,1.08,1.06,1.13,0.95,1.06
Fc1ccc(-c2nc3n(c2-c2ccncc2)CCS3)cc1,1.08,1.08,0.993,1.02,1.07,1.13,1.09,1.18,0.947,1.04

# Source: the supplement of paper PMC11865577
